From PubChem BioAssay (Tox21) come the findings set out here.

Test [1] is described as follows: qHTS assay to identify small molecule agonists of the hypoxia (HIF-1) signaling pathway - cell viability counter screen (AID 1224844; calls by dose curve; further: nearly all actives have a fitted effect of over 50% in size). A digest of the protocol: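 Cytotoxicity measured by CellTiter-Glo ATP luminescence in the wells also read for beta-lactamase signal. Cells were HRE-bla ME-180 (2,000/well, 0.5% dialyzed FBS), exposed to compounds for 17 h at 37C.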
In general terms: qHTS replaces the single test concentration by a dilution series.

Test [2] in a line: qHTS assay to identify small molecule agonists of the hypoxia (HIF-1) signaling pathway (AID 1224846; active means well fitted activation curve with a large enough effect in the signal ratio in the repeat runs, not every such curve was filed as active; the % refers to the signal ratio). A digest of the protocol:
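Compounds added to ME-180 cells carrying hypoxia-response-element beta-lactamase reporter (0.5% dialyzed FBS, 5 h preplating), 17 h at 37C; agonist activity detected by CCF4-AM B/G FRET read-out.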

Test [3] can be described thus: qHTS assay to identify small molecule agonists of H2AX - cell viability counter screen (AID 1224847; calls by dose curve;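 further: wild-type CHO-K1 cells; top concentration of the series differs between compounds; nearly all actives have a fitted effect of over 30% in size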). In outline:
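CHO-K1 cells plated overnight at 37C, then exposed 3 h at 37C to compounds at 15 concentrations (0.76% DMSO final). Viability by CellTiter-Glo luminescence after 30 min at room temperature.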

Test [4] in a line: qHTS assay to identify small molecule antagonists of the estrogen related receptor (ERR) signaling pathway from Tox21 library (AID 1224848). Further: nearly all actives have a fitted effect of over 50% in size. Further: potency means the concentration at half of the fitted maximal effect. A digest of the protocol: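 Luciferase luminescence (ONE-Glo, 30 min room temperature) was the read-out. Cells of the NTP-supplied ERR line, 2,000 per well, were given 6 h at 37 C before compound addition in DMSO and 18 h exposure at 37 C.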

Test [5] is described as follows: qHTS RealTime-Glo MT Cell Viability Assay in HepG2 cells - 24 hour (AID 1224867). Further: nearly all actives have a fitted effect of over 50% in size. A digest of the protocol:
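Viability was tracked continuously by NanoLuc luminescence from prosubstrate reduced by living HepG2 cells, at successive time points over 40 h of compound exposure. Cells with reagent were preincubated 5 h at 37 °C before compound addition.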

Test [6] in a line: qHTS RealTime-Glo MT Cell Viability Assay in HEK293 cells - 32 hour (AID 1224868). Further: nearly all actives have a fitted effect of over 50% in size. Further: potency means the concentration at half of the fitted maximal effect. On activity change, negative = cytotoxic: top concentration of the series differs between compounds. A digest of the protocol:
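Viability tracked continuously by luminescence as live cells reduce a prosubstrate for NanoLuc; HEK293 cells preincubated 5 h, compound-treated at 37 C, and read at 0, 8, 16, 24, 32 and 40 h.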

Test [7] in a line: A CellTox Green Cytotoxicity Assay to monitor cytotoxicity in HEK293 cells - 0 hour (AID 1224869). Further: nearly all actives have a fitted effect of over 50% in size. In outline:
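Fluorescence from a DNA-binding dye excluded by viable cells was measured repeatedly in the same HEK293 wells (600 cells/well) during continuous compound exposure at 37 C. Each assay gives one read point: 0, 8, 16, 24, 32 or 40 h.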

A short description of test [8]: qHTS assay to identify small molecule agonists of H2AX (AID 1224845; active means well fitted activation curve with a large enough effect in the signal ratio in the repeat runs, not every such curve was filed as active; the % refers to the signal ratio). In outline: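 Phospho-H2AX Ser139 measured by HTRF (ex 320 nm; em 665 and 620 nm) after 24 hr antibody incubation. Compounds, 15 concentrations, 0.76% DMSO, were applied to CHO-K1 cells for 3hr at 37C before lysis.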
A short description of test [9]: qHTS assay to identify small molecule agonists of the estrogen related receptor (ERR) signaling pathway from Tox21 library (AID 1224849; calls by dose curve; further: nearly all actives have a fitted effect of over 15% in size). Conditions: ERR reporter cell line, ONE-Glo luciferase, 18 h; at 92.4 µM (top of the series) unless noted. A digest of the protocol:
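Luminescent agonist read-out (One-Glo, 30-minute room-temperature incubation) following 18-hour compound treatment at 37 C of the ERR cell line, which had been plated 6 hours before dosing.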

Molecules are shown by their SMILES. Unmarked numbers belong to inactive results. Records with an inconclusive call do not appear. The source made the active and inactive calls. Unless noted, the call rests on the fitted dose curve; in most records, active means well fitted curve in the direction sought with a large enough effect in the repeat runs; inconclusive means weak or mixed curves; inactive means no such curve, though single readings can be large; an effect the other way counts as inactive or inconclusive.
On the % scale 0 is the no-effect control and ±100 the full control effect.

In the case of `CNc1ccccc1`, the Potency result in test [1], in [3], in [4], in test [6] and in test [7] was “inactive” each time. Moreover, the outcome in test [2] and in test [5] was inactive.

Regarding `CS(C)=O`, the Potency entry in test [1], in test [8], in test [3] and in [7] was “inactive” each time.

As for `Cc1c(-c2cccnc2)c2ccccc2n1CCCCC(=O)O`, the compound was called inactive in test [2] and in [5]. Moreover, the Potency result in test [3], in test [4] and in test [7] was “inactive” each time. In [9], the activity change, positive = activation is -5.77%.

Turning to `O=c1[nH]nc(-c2ccc([N+](=O)[O-])o2)o1`, the Potency result in test [1] and in test [7] was “inactive” in each case. Moreover, the result in test [2] was inactive. Also, the activity change, positive = activation in [9] is -20.3%.

With `CC/C=C/CCO`, the Potency entry in test [8], in test [4] and in test [7] was “inactive” in each case. Further, in [9], the activity change, positive = activation was 5.37%. Further, the outcome in test [5] was inactive.

As for `CCCc1nc(C)c2c(=O)[nH]c(-c3cc(S(=O)(=O)N4CCN(CC)CC4)ccc3OCC)nn12`, the Potency result in test [8], in [3], in test [6] and in [7] was “inactive” in each case. Moreover, in [5], the result was inactive.

For the compound `Cc1ccc(Cl)c(OCC(O)CNC(C)(C)C)c1` (stereo not drawn), the Potency entry in [1], in test [3], in test [6] and in test [7] was “inactive” in each case. Besides, the compound was classed as inactive in test [2] and in test [5].

For `CC(C)(O)C(=O)O`, the Potency result in [1], in test [3], in test [6] and in [7] was “inactive” in each case. In addition, in [2], the call was inactive.

With `COc1ccc(/C=C/c2cc(OC)cc(=O)o2)cc1`, the Potency result in test [1], in test [3], in test [4] and in test [7] was “inactive” throughout. Moreover, the call in test [2] and in [5] was inactive. Also, the activity change, positive = activation in [9] is 55.8% [at 42.5 µM] (active).

For `C=CC(C)(O)CC/C=C(/C)CCC=C(C)C` (stereo not drawn), the Potency entry in [8], in test [3], in test [6] and in test [7] was “inactive” in each case. The call in test [2] and in [5] was inactive.

For the compound `C[C@]12CCC(=O)C=C1[C@@H]1C[C@@H]1[C@H]1[C@@H]3[C@@H]4C[C@@H]4[C@@]4(CCC(=O)O4)[C@@]3(C)CC[C@@H]12`, the Potency result in [1], in test [8] and in [7] was “inactive” in each case. Also, the result in test [2] and in test [5] was inactive. In addition, in test [4], the Potency is 26.6 µM (active). The activity change, positive = activation in [9] is -43.4% [at 42.5 µM].

In the case of `Clc1cc(Cl)c2c(c1)N=C1CCCCCN1C2`, the Potency result in test [1], in [4] and in test [7] was “inactive” in each case. Also, the activity change, positive = activation in test [9] was 2.85% [at 42.5 µM]. In addition, in [5], the compound was classed as inactive.

Regarding `Clc1cccc(C(c2ccc3nc[nH]c3c2)n2ccnc2)c1` (stereo not drawn), the Potency result in test [1], in [3] and in test [7] was “inactive” each time. For the same compound, the call in [2] and in [5] was inactive.

Regarding `Cc1nc2sccn2c(=O)c1CCN1CCC(=C(c2ccc(F)cc2)c2ccc(F)cc2)CC1`, the Potency result in test [8] and in test [7] was “inactive” each time. Moreover, the outcome in test [2] and in test [5] was inactive. Moreover, the Potency in test [4] is 26.6 µM (active); in test [6], 3.38 µM (active). In test [9], the activity change, positive = activation is -44.9% [at 42.5 µM].

As to `CCC(=O)O[C@@H]1C[C@H]2CC[C@]1(C)C2(C)C`, the Potency entry in [8], in [3] and in [4] was “inactive” in each case. Further, the result in test [2] was inactive. In addition, in test [9], the activity change, positive = activation was 0.21%.

`c1ccc(-c2ccc(-c3ccccc3)cc2)cc1`: the activity change, negative = cytotoxicity in test [1] is 1.63% [at 15.8 µM]; in [3], -0.782% [at 31.6 µM]; in test [5], 1.53% [at 15.8 µM]. The activity change, negative = cytotoxic in [6] was 0.807% [at 15.8 µM]. The cytotoxicity in [7] was -5.7% [at 15.8 µM].

Turning to `Nc1nc(Cl)nc2c1ncn2[C@H]1C[C@H](O)[C@@H](CO)O1`, the Potency result in test [1], in [6] and in test [7] was “inactive” each time. In addition, in test [5], the outcome was inactive.

On to `C(/C=C/C=C/Nc1ccccc1)=Nc1ccccc1`, for which the Potency result in [1], in test [3], in test [6] and in test [7] was “inactive” throughout. The compound was classed as inactive in test [2] and in test [5].

For `O=C(O)c1cccnc1Nc1cccc(C(F)(F)F)c1`, the Potency result in [1], in test [8], in [6] and in test [7] was “inactive” in each case. Also, the activity change, positive = activation in test [9] was -25.2% [at 42.5 µM].

Consider `Nc1ccccc1Nc1ccccc1`, for which the Potency result in [1] and in [7] was “inactive” throughout. Besides, the call in test [2] and in test [5] was inactive.

Take `O=C(OCCOCCOCCOC(=O)c1ccccc1)c1ccccc1`: the Potency entry in test [1], in [8], in test [6] and in [7] was “inactive” throughout. In addition, the compound was classed as inactive in test [5].

In the case of `CCCCCCCCC(=O)OCC(C)OC(=O)CCCCCCCC` (stereo not drawn), the Potency result in test [1], in test [6] and in test [7] was “inactive” in each case. For the same compound, the call in [5] was inactive.

Take `O=C(O)c1cc(C(=O)O)cc([N+](=O)[O-])c1`: the Potency entry in test [1], in [8], in [6] and in [7] was “inactive” in each case. Moreover, the compound was called inactive in [2] and in test [5].

On to `COC(=O)Cc1cccc2ccccc12`, for which the Potency result in test [1], in [3] and in test [7] was “inactive” in each case. The call in [2] and in test [5] was inactive.

Take `Oc1ccc(CCNCCCCCCNCCc2ccccc2)cc1O`: in test [9], the activity change, positive = activation is -19.4% [at 42.5 µM]. Besides, the call in test [5] was inactive. Further, in test [6], the Potency was 26.8 µM (active).

As to `CC(C)(C)c1ccc(CCC=O)cc1`, the Potency result in [1], in test [8], in test [6] and in [7] was “inactive” in each case. The outcome in [2] and in test [5] was inactive.

As to `O=C1c2ccccc2C(=O)c2c1ccc(O)c2O`, the Potency result in test [1], in test [3], in [6] and in test [7] was “inactive” in each case. The call in test [2] and in [5] was inactive.

With `CC(CN=Cc1ccccc1O)N=Cc1ccccc1O` (stereo not drawn), the Potency entry in [1], in test [8], in test [6] and in test [7] was “inactive” in each case. For the same compound, the compound was called inactive in test [2] and in test [5].

For the compound `C=CCCC`, the Potency result in test [8], in test [3], in test [6] and in test [7] was “inactive” throughout. Further, the compound was called inactive in [2] and in test [5].

Take `C1=COCCC1`: the Potency result in test [8], in [3], in test [6] and in [7] was “inactive” throughout. Further, the call in [5] was inactive.

On to `O=C1c2ccccc2C(=O)C1c1ccc2cc(S(=O)(=O)O)cc(S(=O)(=O)O)c2n1`, for which the Potency result in [3], in test [4], in test [6] and in test [7] was “inactive” throughout. Also, in [9], the activity change, positive = activation was 54.8% (active).

As to `SCCOCCOCCS`, the outcome in test [2] and in [5] was inactive. Besides, in test [7], the Potency entry is “inactive”.

On to `CCOCCn1c(N2CCCN(C)CC2)nc2ccccc21`, for which the Potency result in test [8], in test [3] and in test [7] was “inactive” in each case. Moreover, the call in [2] and in [5] was inactive.
